From PubChem BioAssay
Active and inactive are the calls of the source.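 Rule for the calls, unless noted: active = inhibition at or above 50% at 10 µM; inactive = inhibition below 50%.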

How the values were obtained:
[1] = inhibitors of TNFa-induced NFkB p65 translocation, primary screen, imaging, HUVEC, MLSMR starter and 10KST1 sets (AID 438;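 active = inhibition above 20% together with a positive visual image hit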;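 note: compound added about 3h40 before a 20 min TNFalpha stimulation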;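 for inhibition: signal is the nuclear over cytoplasmic p65 intensity ratio per well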); details: HUVEC TNFa-induced p65 nuclear translocation; cell count: measured here: nuclei count (cytotoxicity indicator), at 2.08 µM; inhibition: at 2 µM, stronger effect = higher value, 0% TNFa-plus-vehicle, 100% no-TNFa wells
[2] = inhibitors of mutant huntingtin aggregation, primary screen, imaging, exon1htt(103Q)mCFP cells, high-content imaging (AID 483;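 active = visual image review flags a hit and inhibition of aggregation exceeds 20%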;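 note: compound exposure lasted 3 days before fixation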;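 for nuclei count: percent of the per-plate median nuclei count of sample wells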); details: exon1htt(103Q)mCFP cell line, aggregate imaging, at 2 µM; inhibition of aggregation: stronger effect = higher value; nuclei count: measured here: cell count, toxicity
[3] = inhibitors of E-selectin induction by TNFa, primary screen, imaging, HUVEC, immunofluorescence, MLSMR starter and 10KST1 sets (AID 487;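 active = visually confirmed hit in the image check and inhibition above 20%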;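 for inhibition: signal is fraction of cell area covered by stained E-selectin grains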;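 for nuclei count: 100% = median nuclei count of all wells on the same plate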); details: HUVEC TNFalpha-induced E-selectin immunofluorescence imaging, at 2 µM; inhibition: stronger effect = higher value; nuclei count: measured here: cell number, toxicity
[4] = target: Voltage-gated potassium channel subunit beta-2 (Rattus norvegicus) (UniProt P62483); test: KvBeta enzyme negative modulators, primary screen, biochemical, NADPH fluorescence (AID 622;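 active = fluorescence slope higher than the sample average by over 3 SD, cut at about -0.22 in these data, passing the limit was not always enough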;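 note: slope of raw intensity against log time taken from 70 to 1610 s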); details: recombinant KvBeta, 4-cyanobenzaldehyde reduction, at 10 µM, stronger effect = higher value
[5] = target: Voltage-gated potassium channel subunit beta-2 (Rattus norvegicus) (UniProt P62483); test: KvBeta positive modulators, primary screen, biochemical, NADPH fluorescence (AID 623;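 active = NADPH fluorescence slope more negative than the mean of all samples by about 3 SD, 99.7% confidence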;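 note: fluorescence intensity change per second fitted from 20 to 320 s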); details: Recombinant KvBeta, NADPH fluorescence decrease slope, 10 min; at 10 µM; stronger effect = lower value
[6] = target: Alpha-2C adrenergic receptor (Homo sapiens) (UniProt P18825); test: modulators of alpha2C/GIRK thallium flux, primary screen, cell-based, HEK293 alpha2C/GIRK1/2 (AID 624;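 active = fluorescence slope after compound addition differing from the mean of all screened samples at 99.7% confidence, in either direction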;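 note: slope of fluorescence ratio to pre-addition baseline per second over 15 to 24 s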); details: thallium flux BTC fluorescence, at 10 µM, actives lie on both sides
[7] = inhibitors of Sendai virus-induced IRF3 signaling, primary screen, TLR/RLR signaling modifier project, cell-based, Sendai virus stimulus, luciferase, 10K MLSCN set (AID 602276); details: HEK293 RL24 IRF3 luciferase reporter, at 10 µM, stronger effect = higher value;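 note: firefly luciferase from ISG56 promoter only with Renilla not read in this screen; 0% = Sendai virus plus DMSO and 100% = medium plus DMSO without virus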
[8] = inhibitors of poly I:C-induced TLR3 signaling, primary screen, cell-based, poly I:C stimulus, luciferase, 10K MLSCN set (AID 602277;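 active = inhibition of the reporter signal at or above 50%; inactive = inhibition below 50%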); details: HEK293-TLR3 RL24 IRF3 luciferase reporter, at 10 µM, stronger effect = higher value

Alpha-2C adrenergic receptor (Homo sapiens), sequence (P18825 whole entry, looked up): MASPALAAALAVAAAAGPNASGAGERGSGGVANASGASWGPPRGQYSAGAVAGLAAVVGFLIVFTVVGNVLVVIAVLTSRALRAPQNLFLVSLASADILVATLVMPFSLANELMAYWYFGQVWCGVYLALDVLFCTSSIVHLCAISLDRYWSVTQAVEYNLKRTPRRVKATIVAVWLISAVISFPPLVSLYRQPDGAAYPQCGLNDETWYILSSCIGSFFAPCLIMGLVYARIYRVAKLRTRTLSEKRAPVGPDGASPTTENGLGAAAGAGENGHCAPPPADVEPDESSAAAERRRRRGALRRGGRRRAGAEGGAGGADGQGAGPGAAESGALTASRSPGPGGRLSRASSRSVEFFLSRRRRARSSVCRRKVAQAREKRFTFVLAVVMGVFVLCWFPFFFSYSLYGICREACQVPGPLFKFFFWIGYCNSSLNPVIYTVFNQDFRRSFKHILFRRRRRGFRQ
Voltage-gated potassium channel subunit beta-2 (Rattus norvegicus), sequence (P62483 whole entry, looked up): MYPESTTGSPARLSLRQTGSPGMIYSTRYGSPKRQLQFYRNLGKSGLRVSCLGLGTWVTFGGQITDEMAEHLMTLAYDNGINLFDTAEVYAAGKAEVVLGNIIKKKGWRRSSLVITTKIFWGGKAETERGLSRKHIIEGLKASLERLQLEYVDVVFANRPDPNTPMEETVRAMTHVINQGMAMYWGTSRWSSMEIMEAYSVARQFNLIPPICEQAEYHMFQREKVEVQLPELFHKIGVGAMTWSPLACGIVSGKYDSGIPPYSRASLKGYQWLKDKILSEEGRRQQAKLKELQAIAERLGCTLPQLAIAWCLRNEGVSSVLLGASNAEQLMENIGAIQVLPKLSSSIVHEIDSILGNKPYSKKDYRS

Compound | cell count [1] | inhibition [1] | inhibition of aggregation [2] | nuclei count [2] | inhibition [3] | nuclei count [3] | fluorescence slope [4] | NADPH fluorescence slope [5] | slope [6] | inhibition [7] | inhibition [8]
CC(C)(C)c1ccc(-c2nnc(SCCC#N)n2C2CCCC2)cc1 | 410 | 5.5% (inactive) | 10.8% (inactive) | 115% | -2.3% (inactive) | 97.3% | -0.483 (inactive) | -3e-05 (inactive) | 0.00637 (inactive) | -5.13% (inactive) | 10.8% (inactive)
CCn1cc(C(=O)NCCCOC)c(=O)c2cc(S(=O)(=O)N(C)C)ccc21 | 693 | -5% (inactive) | 6% (inactive) | 82.6% | -42.6% (inactive) | 112% | -0.418 (inactive) | 3.3e-05 (inactive) | 0.00533 (inactive) | 4.09% (inactive) | 31.3% (inactive)
C=CCn1c(Cc2cccs2)nnc1SCC(=O)Nc1ccc(OC)c(OC)c1 | 268 | 4% (inactive) | 19.5% (inactive) | 87.7% | -26.5% (inactive) | 134% | -0.445 (inactive) | -1.9e-05 (inactive) | 0.00229 (inactive) | 13.5% (inactive) | 26.6% (inactive)
OC(CN1CCCCC1)Cn1c(C(F)(F)F)nc2ccccc21 (stereo not given) | 730 | -17.7% (inactive) | 25.1% (inactive) | 122% | -98.5% (inactive) | 95.5% | -0.362 (inactive) | -7.1e-05 (inactive) | 0.00651 (inactive) | 12.8% (inactive) | 24.9% (inactive)
Cc1cc(=O)[nH]c(S/C=C/c2ccccc2)n1 | 427 | -1.8% (inactive) | -8.6% (inactive) | 103% | 1.2% (inactive) | 80.7% | -0.603 (inactive) | -2e-05 (inactive) | 0.00593 (inactive) | -28.9% (inactive) | -89.2% (inactive)
O=S1(=O)C=C(Sc2nnc(-c3ccccc3)o2)c2ccccc21 | 237 | 7.4% (inactive) | 0.8% (inactive) | 93.4% | -55.3% (inactive) | 109% | -0.479 (inactive) | -5.2e-05 (inactive) | 0.00503 (inactive) | 12.3% (inactive) | 66.1% (active)
CCOC(=O)N1CCC(NC(=O)c2ccc3c(c2)N(CC)CCS3)CC1 | 382 | -2.4% (inactive) | -22.2% (inactive) | 70.3% | -62.7% (inactive) | 114% | -0.0283 (active) | -5.8e-06 (inactive) | 0.00586 (inactive) | 12.8% (inactive) | 34.1% (inactive)
Nc1c(C(=O)NCc2ccco2)nnn1Cc1ccccc1 | 277 | -13.1% (inactive) | 5.9% (inactive) | 94.8% | -65.2% (inactive) | 115% | -0.399 (inactive) | -4.5e-05 (inactive) | 0.00354 (inactive) | 8.14% (inactive) | 3.26% (inactive)
Cc1ccccc1C(=O)NC1CCN(Cc2nnnn2Cc2ccccc2)CC1 | 551 | -30.6% (inactive) | -10.9% (inactive) | 110% | -36.5% (inactive) | 111% | -0.585 (inactive) | -4.3e-05 (inactive) | 0.00483 (inactive) | 7.81% (inactive) | 19.8% (inactive)
Cc1c(NS(=O)(=O)c2ccc3c(c2)n(C)c(=O)n3C)c(=O)n(-c2ccccc2)n1C | 582 | 2.7% (inactive) | -2% (inactive) | 99.2% | 28% (inactive) | 93% | -0.616 (inactive) | 1.5e-05 (inactive) | 0.00372 (inactive) | 15.8% (inactive) | 13.4% (inactive)
CCCCc1nc2ccccc2n2cc3c(=O)n(C)c(=O)n(C)c3c12 | 877 | 5.2% (inactive) | -29.8% (inactive) | 81.2% | -48.7% (inactive) | 104% | -0.524 (inactive) | -1.7e-05 (inactive) | 0.00741 (inactive) | 14.3% (inactive) | 28.9% (inactive)
COc1ccc(N2CCN(CCNS(=O)(=O)c3cccc4nsnc34)CC2)cc1 | 353 | -3% (inactive) | 8.4% (inactive) | 106% | -119% (inactive) | 104% | -0.443 (inactive) | 1.8e-05 (inactive) | 0.00512 (inactive) | 11.2% (inactive) | 18% (inactive)
Cc1cc(C)nc(NS(=O)(=O)c2ccc(NC(=O)Cn3c(=O)oc4ccccc43)cc2)n1 | 490 | 0.5% (inactive) | 26% (inactive) | 63.8% | -31.3% (inactive) | 122% | -0.577 (inactive) | -4.3e-06 (inactive) | 0.00665 (inactive) | 9.3% (inactive) | 25.4% (inactive)
CC(=O)c1ccc2c3c(cccc13)C(=O)N(c1c(C)nn(C)c1C)C2=O | 655 | -4.4% (inactive) | -24.6% (inactive) | 108% | -14% (inactive) | 97.5% | -0.633 (inactive) | -5.6e-06 (inactive) | 0.00453 (inactive) | 6.92% (inactive) | -10.1% (inactive)
CCN(CC(=O)NCc1cccs1)C(=O)c1cc(S(=O)(=O)N2CCOCC2)ccc1C | 591 | -9.6% (inactive) | -22.2% (inactive) | 107% | -82.2% (inactive) | 136% | -0.466 (inactive) | -3.7e-05 (inactive) | 0.00388 (inactive) | 1.74% (inactive) | 27.8% (inactive)
O=C(Nc1cccc2ccccc12)c1ccc(Br)o1 | 638 | 5.6% (inactive) | 7.9% (inactive) | 104% | 18.2% (inactive) | 94.7% | -0.437 (inactive) | -1.5e-05 (inactive) | 0.00359 (inactive) | 2.74% (inactive) | 19.8% (inactive)
COc1ccc(S(=O)(=O)NCCOc2ccccc2)cc1OC | 310 | -3.3% (inactive) | 8.7% (inactive) | 95.3% | -41.2% (inactive) | 96.1% | -0.439 (inactive) | -3.7e-05 (inactive) | 0.00599 (inactive) | 12.3% (inactive) | 22.2% (inactive)
Cc1nccn1CCCN1C(=O)OC2(CCCCC2)C1(C)O (stereo not given) | 350 | -3% (inactive) | 2.3% (inactive) | 113% | -4.4% (inactive) | 105% | -0.522 (inactive) | -3.8e-05 (inactive) | 0.00543 (inactive) | 4.87% (inactive) | 17.2% (inactive)
O=C(CNCCC1=CCCCC1)Nc1ccccc1N1CCCCC1 | 531 | -56.1% (inactive) | -10.4% (inactive) | 107% | -65.7% (inactive) | 109% | -0.581 (inactive) | -2.4e-05 (inactive) | 0.00492 (inactive) | 7.21% (inactive) | 18.4% (inactive)
CN(C)S(=O)(=O)Nc1ccccc1C(N)=O | 425 | -9.8% (inactive) | -9.1% (inactive) | 102% | -21.7% (inactive) | 109% | -0.355 (inactive) | -3.8e-05 (inactive) | 0.00484 (inactive) | 15.1% (inactive) | 11.7% (inactive)
